Results: the supplement of paper PMC10849652
About 7,900 targets were measured; listed, in parts, are those with a hit and a random draw of the rest. About 0.6% of all pairs of compound and target were hits. Unmarked numbers belong to inactive results.

How the values were obtained:
Test in all cases: log2 fold change, soluble protein after heating vs DMSO (PISA); higher = thermal stabilisation; K562 cells, 10 uM, 30 min; active = over 0.2 and 3.5 SD of the protein, either way, in both replicates (recomputed)
[1] = compound: CC[C@@H]1C(=O)N(C)c2cnc(Nc3ccc(C(=O)NC4CCN(C)CC4)cc3OC)nc2N1C1CCCC1
Summary of the method: (§1)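 Soluble protein was quantified by TMTpro 16plex LC-MS/MS after channel sums were equalised. It was obtained as the supernatant after 21,000xg for 90 min from pooled aliquots of K562 cells (2×10^6 cells/mL, 10 μM compound, 30 min) heated for 3 min across 48°C-58°C and extracted in PBS with 0.5% NP-40 at 4°C. Thermal stability values are relative to control samples and come from duplicates. They are given as log2 fold changes.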

[2] = compound: CC[C@@H]1C(=O)N(C)c2cnc(Nc3ccc(C(=O)N[C@H]4CC[C@H](N5CCN(CC6CC6)CC5)CC4)cc3OC)nc2N1C(C)C [volasertib]
Summary of the method: as §1

[3] = compound: CC[C@H](C)N1C=C(C2=C(C=C(C=C21)C3=CN=C(C=C3)N4CCNCC4)C(=O)NCC5=C(C=C(NC5=O)C)C)C
Summary of the method: as §1

[4] = compound: CC[C@H](C)[C@@H](C(=O)N[C@@H]([C@@H](C)O)C(=O)N[C@@H](CC(C)C)C(=O)[C@]1(CO1)C)NC(=O)[C@H]([C@@H](C)CC)N(C)C(=O)C [epoxomicin]
Summary of the method: as §1

[5] = compound: CCn1c(C(=O)N(C2CC2)C2CC2)cc2c3c(ncn3C)c(Nc3cc(C)n(C)n3)nc21
Summary of the method: as §1

[6] = compound: CCn1cc(-c2ccnc3[nH]c(-c4cccc(CN(C)C)c4)cc23)c(-c2ccc(NC(=O)N(C)C)cc2)n1
Summary of the method: as §1

[7] = compound: CN(C)CC(=O)Nc1ccc2[nH]c(=O)c3ccccc3c2c1
Summary of the method: as §1

[8] = compound: CN1C2=C(C3=C1C(=O)N(N=C3)CC4=CC(=CC=C4)N)SC(=C2)S(=O)C
Summary of the method: as §1

[9] = compound: CN1CCC(CNc2ccc3ncc(-c4cccc(OC(F)(F)F)c4)n3n2)CC1
Summary of the method: as §1

[10] = compound: CN1CCN(CCOc2cc(OC3CCOCC3)c3c(Nc4c(Cl)ccc5c4OCO5)ncnc3c2)CC1 [saracatinib]
Summary of the method: as §1

[11] = compound: CN1CCN(c2nc(C3=C(c4c[nH]c5ccccc45)C(=O)NC3=O)c3ccccc3n2)CC1 [sotrastaurin]
Summary of the method: as §1

[12] = compound: CN1CC[C@H](c2c(O)cc(O)c3c(=O)cc(-c4ccccc4Cl)oc23)[C@H](O)C1 [alvocidib]
Summary of the method: as §1

[13] = compound: CNC(=O)C1=CC=CC=C1NC2=NC(=NC=C2Cl)NC3=C(C=C(C=C3)N4CCOCC4)OC
Summary of the method: as §1

[14] = compound: CNC(=O)c1ccc(Nc2ncc(C(F)(F)F)c(NCc3nccnc3N(C)S(C)(=O)=O)n2)cc1 [defactinib]
Summary of the method: as §1

[15] = compound: CNCc1ccc(-c2[nH]c3cc(F)cc4c3c2CCNC4=O)cc1 [rucaparib]
Summary of the method: as §1

[16] = compound: CNc1nc(-c2ccc3c(N)n[nH]c3c2)cc(N2C[C@@H](C(=O)NC3CCCCC3)CC[C@H]2C)n1
Summary of the method: as §1

[17] = compound: COC(=O)N[C@@H](C)CNc1nccc(-c2cn(C(C)C)nc2-c2cc(Cl)cc(NS(C)(=O)=O)c2F)n1 [encorafenib]
Summary of the method: as §1

[18] = compound: COC(=O)[C@H](CCSC)NC(=O)C1=C(C=C(C=C1)NC[C@H](CS)N)C2=CC=CC=C2
Summary of the method: as §1

[19] = compound: CN(CCOC1=CC=C(C=C1)C[C@H]2C(=O)NC(=O)S2)C3=CC=CC=N3 (racemic) [rosiglitazone]
Summary of the method: as §1

[20] = compound: CN1CCc2c(c3ccccc3n2Cc2ccc(C(=O)NO)cc2)C1 [Tubastatin A]
Summary of the method: as §1

Chain of UniProt Q9NSI2 (Q9NSI2 whole entry, looked up): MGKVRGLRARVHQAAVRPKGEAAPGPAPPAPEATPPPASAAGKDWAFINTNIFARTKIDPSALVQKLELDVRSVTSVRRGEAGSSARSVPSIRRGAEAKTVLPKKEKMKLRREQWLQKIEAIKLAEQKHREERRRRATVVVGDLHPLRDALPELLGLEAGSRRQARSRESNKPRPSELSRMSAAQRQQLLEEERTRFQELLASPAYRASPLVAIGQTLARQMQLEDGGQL
Chain of UniProt Q8TCE6 (Q8TCE6 whole entry, looked up): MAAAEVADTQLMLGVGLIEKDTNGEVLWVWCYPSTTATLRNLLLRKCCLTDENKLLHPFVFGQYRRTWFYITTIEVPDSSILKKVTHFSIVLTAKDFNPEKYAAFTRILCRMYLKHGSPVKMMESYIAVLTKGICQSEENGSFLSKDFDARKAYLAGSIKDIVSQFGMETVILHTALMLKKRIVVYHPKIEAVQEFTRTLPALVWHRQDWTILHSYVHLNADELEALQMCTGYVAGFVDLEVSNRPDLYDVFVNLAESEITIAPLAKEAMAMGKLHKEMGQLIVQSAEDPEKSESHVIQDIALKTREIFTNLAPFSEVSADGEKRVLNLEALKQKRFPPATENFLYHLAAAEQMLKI
Chain of UniProt Q9NZJ5 (Q9NZJ5 whole entry, looked up): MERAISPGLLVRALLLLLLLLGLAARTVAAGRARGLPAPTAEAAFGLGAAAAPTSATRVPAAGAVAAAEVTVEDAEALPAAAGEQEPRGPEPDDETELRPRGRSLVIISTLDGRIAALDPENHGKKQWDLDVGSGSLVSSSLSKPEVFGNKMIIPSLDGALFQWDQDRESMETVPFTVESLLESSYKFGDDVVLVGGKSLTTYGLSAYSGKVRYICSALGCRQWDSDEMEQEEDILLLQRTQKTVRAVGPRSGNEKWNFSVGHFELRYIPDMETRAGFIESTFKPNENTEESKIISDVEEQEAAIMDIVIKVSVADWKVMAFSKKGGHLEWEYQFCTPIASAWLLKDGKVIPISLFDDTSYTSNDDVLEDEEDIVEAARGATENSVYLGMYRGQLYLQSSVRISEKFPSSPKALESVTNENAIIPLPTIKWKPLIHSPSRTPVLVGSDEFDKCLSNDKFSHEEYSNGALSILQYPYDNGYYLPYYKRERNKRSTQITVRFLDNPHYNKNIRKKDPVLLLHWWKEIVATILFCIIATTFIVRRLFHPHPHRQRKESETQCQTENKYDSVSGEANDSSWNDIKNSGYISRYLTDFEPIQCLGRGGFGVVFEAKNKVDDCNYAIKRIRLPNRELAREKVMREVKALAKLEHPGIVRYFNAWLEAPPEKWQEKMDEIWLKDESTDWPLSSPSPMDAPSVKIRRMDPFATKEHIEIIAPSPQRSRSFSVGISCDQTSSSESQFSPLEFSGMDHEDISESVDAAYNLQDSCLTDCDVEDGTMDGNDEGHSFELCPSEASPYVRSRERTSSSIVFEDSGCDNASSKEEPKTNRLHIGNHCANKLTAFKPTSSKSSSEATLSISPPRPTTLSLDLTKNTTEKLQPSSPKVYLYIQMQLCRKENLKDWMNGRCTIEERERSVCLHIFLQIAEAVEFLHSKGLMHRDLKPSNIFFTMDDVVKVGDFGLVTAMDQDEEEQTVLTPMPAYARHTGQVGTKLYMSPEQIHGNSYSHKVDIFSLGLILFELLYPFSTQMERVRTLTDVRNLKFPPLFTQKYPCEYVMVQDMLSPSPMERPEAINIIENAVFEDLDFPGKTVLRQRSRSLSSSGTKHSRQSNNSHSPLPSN
Chain of UniProt Q9H410 (Q9H410 whole entry, looked up): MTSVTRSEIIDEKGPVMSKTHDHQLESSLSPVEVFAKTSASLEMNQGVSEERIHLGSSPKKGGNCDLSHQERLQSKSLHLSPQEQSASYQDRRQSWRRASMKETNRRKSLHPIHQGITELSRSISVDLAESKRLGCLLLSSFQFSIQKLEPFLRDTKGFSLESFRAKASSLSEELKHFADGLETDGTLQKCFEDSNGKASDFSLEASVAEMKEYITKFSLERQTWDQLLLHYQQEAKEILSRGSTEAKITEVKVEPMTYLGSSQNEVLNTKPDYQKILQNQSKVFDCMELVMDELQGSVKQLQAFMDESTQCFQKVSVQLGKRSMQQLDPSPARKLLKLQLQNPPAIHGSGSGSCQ
Chain of UniProt Q86YN1 (Q86YN1 whole entry, looked up): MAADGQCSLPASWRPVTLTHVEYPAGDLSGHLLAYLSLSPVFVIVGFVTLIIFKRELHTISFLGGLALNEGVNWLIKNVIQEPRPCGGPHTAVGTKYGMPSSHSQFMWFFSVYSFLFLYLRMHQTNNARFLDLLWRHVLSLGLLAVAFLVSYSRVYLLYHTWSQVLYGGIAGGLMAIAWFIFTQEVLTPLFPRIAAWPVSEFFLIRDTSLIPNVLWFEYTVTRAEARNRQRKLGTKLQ
Chain of UniProt Q8WYA6 (Q8WYA6 whole entry, looked up): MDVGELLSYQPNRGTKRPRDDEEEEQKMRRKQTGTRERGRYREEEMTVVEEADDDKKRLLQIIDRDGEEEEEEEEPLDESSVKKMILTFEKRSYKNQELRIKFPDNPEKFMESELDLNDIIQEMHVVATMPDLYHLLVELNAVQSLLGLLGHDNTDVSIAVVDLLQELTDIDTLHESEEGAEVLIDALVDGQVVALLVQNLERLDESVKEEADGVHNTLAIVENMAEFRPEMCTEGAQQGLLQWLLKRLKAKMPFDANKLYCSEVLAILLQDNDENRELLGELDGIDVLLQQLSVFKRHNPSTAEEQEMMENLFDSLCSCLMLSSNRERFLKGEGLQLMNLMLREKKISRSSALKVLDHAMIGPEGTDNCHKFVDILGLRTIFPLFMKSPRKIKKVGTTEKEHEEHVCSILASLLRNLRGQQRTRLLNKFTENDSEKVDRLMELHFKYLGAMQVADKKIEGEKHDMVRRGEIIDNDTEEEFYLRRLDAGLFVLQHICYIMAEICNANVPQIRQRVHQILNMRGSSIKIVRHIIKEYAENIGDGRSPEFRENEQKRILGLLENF
Chain of UniProt Q0VG06 (Q0VG06 whole entry, looked up): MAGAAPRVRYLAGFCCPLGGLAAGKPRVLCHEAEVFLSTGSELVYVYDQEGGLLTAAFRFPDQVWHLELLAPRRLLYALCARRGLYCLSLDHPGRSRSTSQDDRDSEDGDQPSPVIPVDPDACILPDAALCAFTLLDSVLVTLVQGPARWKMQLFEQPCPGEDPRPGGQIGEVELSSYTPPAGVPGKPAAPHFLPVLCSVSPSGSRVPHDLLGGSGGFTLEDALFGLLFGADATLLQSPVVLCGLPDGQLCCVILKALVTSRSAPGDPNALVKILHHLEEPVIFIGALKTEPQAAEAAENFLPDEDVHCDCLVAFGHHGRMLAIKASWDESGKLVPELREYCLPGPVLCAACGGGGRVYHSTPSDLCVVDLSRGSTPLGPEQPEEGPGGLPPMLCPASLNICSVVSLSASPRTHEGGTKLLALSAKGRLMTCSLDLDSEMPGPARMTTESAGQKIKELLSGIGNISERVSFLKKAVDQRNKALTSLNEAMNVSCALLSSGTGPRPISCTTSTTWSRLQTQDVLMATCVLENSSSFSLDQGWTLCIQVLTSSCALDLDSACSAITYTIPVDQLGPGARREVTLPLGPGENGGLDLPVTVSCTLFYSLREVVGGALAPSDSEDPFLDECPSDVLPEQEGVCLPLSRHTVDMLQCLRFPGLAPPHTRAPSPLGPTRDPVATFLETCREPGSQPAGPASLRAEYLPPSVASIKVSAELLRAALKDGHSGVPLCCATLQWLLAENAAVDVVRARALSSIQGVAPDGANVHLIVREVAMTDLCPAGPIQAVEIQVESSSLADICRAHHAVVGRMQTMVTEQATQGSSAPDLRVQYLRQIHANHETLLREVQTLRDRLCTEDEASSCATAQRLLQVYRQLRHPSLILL
Chain of UniProt Q9UER7 (Q9UER7 whole entry, looked up): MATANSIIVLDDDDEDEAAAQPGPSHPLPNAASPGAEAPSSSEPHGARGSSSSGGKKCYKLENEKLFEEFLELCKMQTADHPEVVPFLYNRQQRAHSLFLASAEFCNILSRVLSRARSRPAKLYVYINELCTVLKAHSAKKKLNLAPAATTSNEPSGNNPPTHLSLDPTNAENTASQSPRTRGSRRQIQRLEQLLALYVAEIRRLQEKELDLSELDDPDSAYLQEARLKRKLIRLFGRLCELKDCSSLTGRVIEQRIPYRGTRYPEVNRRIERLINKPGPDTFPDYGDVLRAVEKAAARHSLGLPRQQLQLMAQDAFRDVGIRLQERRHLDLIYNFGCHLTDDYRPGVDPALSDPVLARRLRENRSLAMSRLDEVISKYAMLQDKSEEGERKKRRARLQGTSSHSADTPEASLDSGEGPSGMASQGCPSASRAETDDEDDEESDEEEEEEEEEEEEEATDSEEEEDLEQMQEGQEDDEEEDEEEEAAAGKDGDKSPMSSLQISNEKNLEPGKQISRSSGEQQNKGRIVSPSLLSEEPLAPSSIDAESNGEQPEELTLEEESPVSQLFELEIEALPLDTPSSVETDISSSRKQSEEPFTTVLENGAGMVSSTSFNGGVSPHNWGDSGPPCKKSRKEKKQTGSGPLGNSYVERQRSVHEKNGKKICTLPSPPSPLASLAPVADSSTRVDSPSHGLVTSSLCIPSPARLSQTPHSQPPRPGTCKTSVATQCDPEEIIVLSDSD
Chain of UniProt Q9BPY3 (Q9BPY3 whole entry, looked up): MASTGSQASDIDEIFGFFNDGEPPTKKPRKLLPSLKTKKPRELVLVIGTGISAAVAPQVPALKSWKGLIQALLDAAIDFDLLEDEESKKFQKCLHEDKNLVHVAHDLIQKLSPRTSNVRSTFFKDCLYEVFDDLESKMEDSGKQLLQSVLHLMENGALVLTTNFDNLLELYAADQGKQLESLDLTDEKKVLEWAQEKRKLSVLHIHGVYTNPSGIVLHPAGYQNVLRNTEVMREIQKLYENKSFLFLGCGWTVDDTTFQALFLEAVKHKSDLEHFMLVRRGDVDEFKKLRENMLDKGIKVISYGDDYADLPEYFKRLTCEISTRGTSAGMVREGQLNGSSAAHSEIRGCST

Row | Target | log2 fold change [1] | log2 fold change [2] | log2 fold change [3] | log2 fold change [4] | log2 fold change [5] | log2 fold change [6] | log2 fold change [7] | log2 fold change [8] | log2 fold change [9] | log2 fold change [10] | log2 fold change [11] | log2 fold change [12] | log2 fold change [13] | log2 fold change [14] | log2 fold change [15] | log2 fold change [16] | log2 fold change [17] | log2 fold change [18] | log2 fold change [19] | log2 fold change [20]
1 | ELAC1 (UniProt Q9H777) | -0.067 | 0.055 | 0.046 | -0.002 | -0.073 | -0.488 (active) | 0 | 0.079 | -0.227 | 0.094 | 0.006 | 0.051 | -0.056 | -0.031 | 0.153 | 0.049 | 0.063 | 0.022 | – | –
2 | EEF1D isoform 2 (UniProt P29692) | -0.089 | -0.336 (active) | -0.001 | 0.008 | -0.031 | 0.05 | -0.022 | 0.015 | -0.039 | -0.04 | -0.03 | 0 | 0.107 | -0.011 | 0.053 | 0.017 | 0.078 | -0.013 | 0.019 | 0.001
3 | EEF2K (UniProt O00418) | -0.046 | -0.395 | – | 0.093 | 0.102 | 0.028 | 0.096 | – | -0.188 | – | – | 0.194 | 0.064 | -0.021 | 0.1 | – | -0.036 | -0.266 | – | –
4 | DENND10 (UniProt Q8TCE6) | -0.041 | -0.241 | 0.121 | -0.041 | -0.048 | – | 0.076 | -0.031 | – | 0.035 | 0.015 | 0 | -0.039 | -0.058 | -0.065 | -0.035 | 0.008 | -0.048 | 0.007 | 0.007
5 | EXOSC10 (UniProt Q01780) | -0.048 | 0.087 | – | -0.098 | -0.098 | -0.222 | -0.169 | 0.029 | -0.003 | -0.091 | 0.199 | 0.092 | -0.073 | 0.015 | 0.101 | 0.022 | -0.327 | 0.123 | -0.145 | 0.143
6 | FAM193B (UniProt Q96PV7) | 0.126 | 0.092 | – | -0.033 | – | – | -0.442 | 0.247 | – | -0.289 | 0.06 | -0.32 | – | 0.231 | 0.19 | 0.096 | 0.162 | 0.044 | 0.027 | -0.007
7 | DDX46 (UniProt Q7L014) | -0.259 | -0.275 | 0.087 | 0.192 | -0.211 | -0.129 | 0.133 | -0.066 | 0.087 | 0 | -0.197 | -0.157 | 0.054 | -0.296 | -0.125 | 0.028 | 0.05 | -0.085 | 0.106 | 0.101
8 | FAM207A (UniProt Q9NSI2) | -0.085 | -0.165 | 0.044 | -0.024 | 0.025 | 0.023 | 0.05 | 0.168 | 0.418 (active) | 0.005 | -0.115 | – | 0.028 | 0 | 0.064 | 0.007 | 0.149 | 0.031 | 0.146 | 0.106
9 | FAAP100 (UniProt Q0VG06) | -0.01 | 0.149 | -0.02 | 0.139 | -0.05 | -0.093 | 0.061 | -0.02 | 0.124 | 0.044 | -0.014 | -0.035 | -0.178 | -0.044 | 0.009 | -0.067 | -0.04 | -0.097 | 0.006 | 0.028
10 | ECPAS (UniProt Q5VYK3) | -0.188 | -0.602 (active) | 0.093 | 0.614 (active) | -0.097 | -0.029 | 0.079 | 0.026 | -0.143 | -0.055 | -0.124 | -0.033 | 0.012 | -0.06 | 0.09 | 0.027 | 0.122 | -0.045 | 0.041 | 0.038
11 | EIF4E2 (UniProt O60573) | -0.202 | -0.381 (active) | 0.124 | 0.018 | -0.053 | – | 0.063 | -0.034 | – | -0.229 | -0.288 | -0.052 | -0.026 | -0.001 | 0.126 | 0.008 | -0.013 | -0.013 | 0.035 | 0.07
12 | DAXX (UniProt Q9UER7) | 0.018 | -0.006 | 0.204 | – | -0.111 | -0.102 | -0.077 | -0.093 | 0.027 | -0.001 | -0.078 | 0 | -0.142 | 0.005 | 0.048 | 0.018 | -0.097 | 0.109 | 0.047 | 0.122
13 | CTNNBL1 (UniProt Q8WYA6) | -0.362 | -1.24 (active) | – | – | – | – | 0.012 | – | – | – | – | – | – | -0.513 | 0.137 | – | 0.121 | -0.19 | 0.072 | –
14 | EIF2AK3 (UniProt Q9NZJ5) | 0.322 | -0.114 | 0.357 | 0.033 | -0.295 | 0.106 | – | 0.14 | -0.017 | -0.019 | – | 0.045 | 0.183 | – | -0.125 | 0.082 | -0.216 | – | -0.308 | 0.039
15 | DCTPP1 (UniProt Q9H773) | 0.007 | -0.016 | -0.059 | 0.062 | -0.012 | -0.032 | -0.012 | -0.048 | 0.201 | 0.012 | 0.031 | -0.033 | -0.075 | -0.008 | -0.011 | -0.022 | -0.072 | 0.002 | 0.012 | 0.031
16 | DSN1 (UniProt Q9H410) | -0.218 | -0.418 (active) | -0.034 | -0.004 | -0.107 | – | 0.007 | -0.008 | – | 0.032 | -0.042 | -0.164 | -0.031 | -0.146 | 0.076 | 0.016 | 0.02 | 0.029 | -0.086 | 0.082
17 | DOLPP1 (UniProt Q86YN1) | -0.062 | -0.008 | -0.052 | – | -0.129 | – | 0.133 | – | – | – | – | -0.059 | 0.012 | -0.134 | 0.087 | – | -0.057 | 0.156 | -0.034 | -0.066
18 | FAM118B (UniProt Q9BPY3) | -0.087 | -0.445 (active) | 0.035 | 0.036 | -0.008 | -0.067 | 0.11 | – | -0.373 (active) | – | -0.02 | -0.142 | 0.088 | -0.113 | 0.041 | – | 0.029 | -0.037 | 0.026 | 0.019
